{"source": "PubChem BioAssay AID2315", "about": "(National Center for Advancing Translational Sciences (NCATS), 2010)", "note": "In all, about 290,000 compounds went through this assay and about 27,000 (9.3%) were called active. Cut-off read from the data, not from the text of the source: active = inhibition mostly above about 28% (no sharp cut-off); inactive = mostly below about 43%. This excerpt belongs to a sample that is enriched for actives.", "data": [{"assay": "A qHTS for Small Molecule Inhibitors of Shiga Toxin; note: 0% is about no effect", "conditions": "Vero cells, Shiga toxin protein synthesis inhibition reporter; at 38.7 µM, stronger effect = higher value", "values": [{"smiles": "CCN1C(=S)N[C@@H](c2cccc(C(F)(F)F)c2)C(C(=O)OC)=C1C", "inhibition": "-10.1% (inactive)"}, {"smiles": "O=S(=O)(c1ccc(Br)cc1)N1CCC(c2nc3ccccc3[nH]2)CC1", "inhibition": "20.1% (inactive)"}, {"smiles": "O=C(Nc1ccccc1N1CCCC1)c1ccc2ccccc2c1", "inhibition": "58.1% (inactive)"}, {"smiles": "O=C(CSC1=NCCS1)Nc1nc(-c2ccccc2)cs1", "inhibition": "29.7% (inactive)"}, {"smiles": "Cc1ccccc1NC(=O)CSc1ccc2nnc(-c3ccccn3)n2n1", "inhibition": "15.7% (inactive)"}, {"smiles": "CCc1ccc(C(=O)COC(=O)c2ccco2)cc1", "inhibition": "56.1% (active)"}, {"smiles": "CCS(=O)(=O)C1=NSC2=NC(=O)/C(=C\\c3cc(C)n(-c4cccc(OC)c4)c3C)C(=N)N21", "inhibition": "21.9% (inactive)"}, {"smiles": "O=C(NC1CCCC1)C(c1ccc(Cl)cc1)N(C(=O)c1csnn1)C1CC1", "note": "(stereo not drawn)", "inhibition": "2.36% (inactive)"}, {"smiles": "O=C(CSc1ncnc2c1oc1ccccc12)NC1CCCC1", "inhibition": "-5.84% (inactive)"}, {"smiles": "CCOc1ccc(-n2c(SCC(N)=O)nnc2-c2ccco2)cc1", "inhibition": "1.48% (inactive)"}, {"smiles": "Cc1cc(CNC(=O)c2cccc([N+](=O)[O-])c2)c2ccccc2n1", "inhibition": "54% (inactive)"}, {"smiles": "Cc1ccc(NC(=O)CN(C)C(=O)c2ccc(Br)o2)cc1", "inhibition": "24.8% (inactive)"}, {"smiles": "CCC1OC(c2ccc([N+](=O)[O-])cc2)=Nc2ccccc21", "note": "(stereo not drawn)", "inhibition": "6.08% (inactive)"}, {"smiles": "CCC1=Nc2cc(C(=O)NCCN3CCCC3)ccc2Sc2ccc(C)cc21", "inhibition": "-6.55% (inactive)"}, {"smiles": "O=C(Nc1ccc(Cl)c(Cl)c1)c1ccccc1NC(=O)C1CC=CCC1C(=O)O", "note": "(stereo not drawn)", "inhibition": "59.4% (active)"}, {"smiles": "CCOc1ccc(NC(=O)N(CC(C)C)CC(C)C)cc1", "inhibition": "26.1% (inactive)"}, {"smiles": "NC(=O)c1cc(-c2cccnc2)nc2ccc(Br)cc12", "inhibition": "20% (inactive)"}, {"smiles": "CC(C)C[C@H]1CN=C(Nc2ccccc2)N1CC1CCCCC1", "inhibition": "0.785% (inactive)"}, {"smiles": "c1ccc2sc(SNC3CCCCC3)nc2c1", "inhibition": "25.3% (inactive)"}, {"smiles": "CCCN1CCN(C(=O)CCCNC(=O)c2ccc(Cl)cc2)CC1", "inhibition": "-8.41% (inactive)"}, {"smiles": "COc1ccccc1N1CCN(S(=O)(=O)c2ccc3c(c2)NC(=O)CS3)CC1", "inhibition": "16.6% (inactive)"}, {"smiles": "CCOC(=O)c1c(C)[nH]c(C)c1S(=O)(=O)NCCCc1ccco1", "inhibition": "-3.37% (inactive)"}, {"smiles": "CC(=O)Nc1ccc(NC(=O)COc2ccccc2C(=O)Nc2cccc(Cl)c2Cl)cc1", "inhibition": "12.3% (inactive)"}, {"smiles": "COc1cc(NC(=O)C2=C(C)OCCS2)c(Cl)cc1C(=O)NCCN1CCN(C)CC1", "inhibition": "-4.3% (inactive)"}, {"smiles": "COc1ccc(-c2noc(CCCC(=O)NC3CCCC3)n2)cc1OC", "inhibition": "-6.44% (inactive)"}, {"smiles": "O=C(c1ccc2ccccc2n1)N1CCN(c2ccccc2Cl)CC1", "inhibition": "62.1% (active)"}, {"smiles": "COC(=O)c1ccc(NCC(=O)N2CCCCCC2)cc1", "inhibition": "110% (active)"}, {"smiles": "COC(=O)c1nc(NC(=O)c2ccc(F)cc2)n[nH]1", "inhibition": "0.673% (inactive)"}, {"smiles": "CC(C)(C)C1CCC(C(=O)NCC(c2cccs2)N2CCOCC2)CC1", "note": "(stereo not drawn)", "inhibition": "-2.93% (inactive)"}, {"smiles": "CCNCc1cc2cc(C)ccc2[nH]c1=O", "inhibition": "12% (inactive)"}, {"smiles": "NC(=O)c1ccc(N2CCOCC2)nc1", "inhibition": "-13.6% (inactive)"}, {"smiles": "COc1ccc(C2(O)C(=O)Nc3ccccc32)cc1", "note": "(stereo not drawn)", "inhibition": "-10.8% (inactive)"}, {"smiles": "COc1cccc2c(N/N=C/c3ccco3)cc(C)nc12", "inhibition": "63.5% (inactive)"}, {"smiles": "CC(C)c1ccc(/C=C2\\NC(=O)NC2=O)cc1", "inhibition": "38.8% (inactive)"}, {"smiles": "COc1ccc(OCCCn2cccc2/C=C2/C(=N)N3OC(C)=CC3=NC2=O)cc1", "inhibition": "47.7% (active)"}, {"smiles": "O=C(Nc1nonc1-c1ccc(Cl)cc1)c1ccco1", "inhibition": "6.78% (inactive)"}, {"smiles": "COc1ccc2oc(N)c(C=O)c(=O)c2c1", "inhibition": "63.7% (inactive)"}, {"smiles": "COc1ccc(OCC(=O)Nc2nnc(-c3ccco3)s2)cc1", "inhibition": "2.24% (inactive)"}, {"smiles": "Cc1nnc(SCc2cccc(Cl)c2)n(N)c1=O", "inhibition": "-4.93% (inactive)"}, {"smiles": "CC(=O)Nc1ccc(N2C(=O)CC(Sc3nccc(C)n3)C2=O)cc1", "note": "(stereo not drawn)", "inhibition": "-3.46% (inactive)"}, {"smiles": "CCOc1ccc2[nH]c(C(=O)N/N=C/c3cccc(OC)c3OC)cc2c1", "inhibition": "14% (inactive)"}, {"smiles": "O=C(C1CC(=O)N(c2ccc(F)cc2)C1)N1CCN(c2ccccc2)CC1", "note": "(stereo not drawn)", "inhibition": "-5.65% (inactive)"}, {"smiles": "CC(O)c1cccc(NC(=O)Cc2cccc3ccccc23)c1", "note": "(stereo not drawn)", "inhibition": "0.246% (inactive)"}, {"smiles": "Cc1ccc(CC(=O)Nc2ccc(OC(F)F)c(Cl)c2)cc1C", "inhibition": "-4.66% (inactive)"}, {"smiles": "C#CC(CCN1CCCCC1)(OC)c1ccccc1", "note": "(stereo not drawn)", "inhibition": "-17.9% (inactive)"}, {"smiles": "COC(=O)c1cc(S(=O)(=O)NCC2CCN(Cc3ccc(Cl)cc3)CC2)cn1C", "inhibition": "-0.168% (inactive)"}, {"smiles": "Cc1ccc(NC(=O)CSc2cccc3cccnc23)c(C)c1", "inhibition": "21.1% (inactive)"}, {"smiles": "CC(C)NC(=O)COCc1cc(-c2ccc3c(c2)OCO3)on1", "inhibition": "45.3% (active)"}, {"smiles": "CCc1ccc(-c2nnn(Cc3nc4ccccc4s3)n2)cc1", "inhibition": "81% (active)"}, {"smiles": "COc1ccc(NC(=O)Cn2ncn3c(cc4ccccc43)c2=O)c(OC)c1OC", "inhibition": "-6.32% (inactive)"}, {"smiles": "Cc1cccc(NC(=O)CSCC(=O)Nc2nnc(C3CC3)s2)c1", "inhibition": "14.9% (inactive)"}, {"smiles": "O=C(Nc1ccc(Cl)cc1)c1ccsn1", "inhibition": "71.9% (active)"}, {"smiles": "COc1ccccc1NC(=O)CCC(=O)N1CC(C)Oc2ccc(C)cc21", "note": "(stereo not drawn)", "inhibition": "-1.25% (inactive)"}, {"smiles": "c1ccc(-c2nccc(-c3ccc(-n4cnc5ccccc54)cc3)n2)nc1", "inhibition": "-13.3% (inactive)"}, {"smiles": "CCC(=O)Nc1ccc(C(=O)Nc2cccc(OC)c2)cc1", "inhibition": "108% (active)"}, {"smiles": "Cc1cc(C)c(C(=O)CSc2nc(C)cc(=O)[nH]2)c(C)c1", "inhibition": "-13.9% (inactive)"}, {"smiles": "CC(=O)Oc1cc2c(C(=O)NCCN3CCOCC3)c(C)oc2c2ccccc12", "inhibition": "44.7% (active)"}, {"smiles": "Cc1cc(C)c(S(=O)(=O)N(C)CC(=O)NCC2CCCO2)c(C)c1", "note": "(stereo not drawn)", "inhibition": "-2.86% (inactive)"}, {"smiles": "Nc1ccc(C(=O)Nc2ccccc2N)cc1", "inhibition": "46.6% (inactive)"}, {"smiles": "CCCc1cc(-c2n[nH]c(=S)n2CC)c2ccccc2n1", "inhibition": "-6.2% (inactive)"}, {"smiles": "O=C(CSC(=S)N1CCOCC1)c1ccccc1", "inhibition": "67.5% (active)"}, {"smiles": "COc1cc(CC(=O)NCc2cccs2)cc(OC)c1OC", "inhibition": "-11.7% (inactive)"}, {"smiles": "CC(=C/c1ccccc1)/C=N/NC(=O)c1cc(C)oc1C", "inhibition": "0% (inactive)"}, {"smiles": "Cc1nn(C)cc1S(=O)(=O)N1CCN(c2ccc(F)cc2)CC1", "inhibition": "-28% (inactive)"}, {"smiles": "CC1CCN(S(=O)(=O)c2ccc3c(c2)n(C)c(=O)n3C)CC1", "inhibition": "-5.36% (inactive)"}, {"smiles": "CC(C)c1ccc(NC(=O)[C@@H](NC(=O)N2CC(=O)Nc3ccccc32)C(C)C)cc1", "inhibition": "-1.19% (inactive)"}, {"smiles": "CC(=O)c1c(C)n(-c2ccc(C)cc2)c2ccc(O)cc12", "inhibition": "-16.2% (inactive)"}, {"smiles": "Cc1ccc(C(=O)Nc2cccc3ncccc23)cc1[N+](=O)[O-]", "inhibition": "11.7% (inactive)"}, {"smiles": "CS(=O)(=O)Nc1ccc(C2=NN(S(C)(=O)=O)C(c3cccs3)C2)cc1", "note": "(stereo not drawn)", "inhibition": "63.1% (active)"}, {"smiles": "O=[N+]([O-])c1ccccc1NCc1ccccc1Cl", "inhibition": "8.89% (inactive)"}, {"smiles": "CCc1ccc2c(c1)C(c1ccc([N+](=O)[O-])cc1)=NNC(c1ccccc1)=N2", "inhibition": "31.4% (inactive)"}, {"smiles": "CCOc1ccc2[nH]c3nc(SCC(=O)NC4CCCC4)nnc3c2c1", "inhibition": "-5.52% (inactive)"}, {"smiles": "O=[N+]([O-])c1ccc2nc(-c3ccccn3)[nH]c2c1", "inhibition": "102% (active)"}, {"smiles": "O=C(N/N=C/c1ccco1)c1csc2c1CCCC2", "inhibition": "122% (active)"}, {"smiles": "COc1ccc(/C=N/Nc2nc3ccccc3o2)cc1OC", "inhibition": "101% (active)"}, {"smiles": "COc1cccc(C(=O)c2sc3nc(-c4ccccc4)cc(C(F)(F)F)c3c2N)c1", "inhibition": "-1.9% (inactive)"}, {"smiles": "CC(C)(C)C(=O)CSc1nc2ccccc2o1", "inhibition": "113% (active)"}, {"smiles": "CN1C(=O)c2ccc(C(=O)Nc3ccc(Br)cn3)cc2C1=O", "inhibition": "-3.25% (inactive)"}, {"smiles": "CCOCCc1nn2c(=O)cc(CSCC(=O)Nc3cccc(C)c3C)nc2s1", "inhibition": "-13.9% (inactive)"}, {"smiles": "O=C(Cn1nc(C(=O)O)c2ccccc2c1=O)Nc1ccc(F)cc1", "inhibition": "-3.59% (inactive)"}, {"smiles": "Cc1cc(Cl)ccc1NC(=S)N1CCC(C(N)=O)(N2CCCCC2)CC1", "inhibition": "-10.1% (inactive)"}, {"smiles": "CN1CCN(S(=O)(=O)c2cccc(C(=O)Nc3cccc(S(N)(=O)=O)c3)c2)CC1", "inhibition": "13.4% (inactive)"}, {"smiles": "CCC(C(=O)NC1CCCC1)N(C(=O)Cn1nnc(-c2ccc(C)o2)n1)c1ccc(OC)c(OC)c1", "note": "(stereo not drawn)", "inhibition": "-7.44% (inactive)"}, {"smiles": "Cc1ccc(C2SCC(=O)N2c2ccccc2)cc1", "note": "(stereo not drawn)", "inhibition": "23.4% (inactive)"}, {"smiles": "COc1ccc(Cn2c(=S)[nH]c3cc(C(=O)N4CCCCC4)ccc3c2=O)cc1", "inhibition": "-3.58% (inactive)"}, {"smiles": "CN1CCN(c2ccc(NC(=O)c3ccc4c(c3)OCCO4)cc2Cl)CC1", "inhibition": "77.9% (active)"}, {"smiles": "CCOc1ccc(C(=O)COC(=O)c2ccc(-n3cnnn3)cc2)cc1", "inhibition": "-9.12% (inactive)"}, {"smiles": "O=C(OCc1ccc(-c2ccccc2)cc1)c1cccc(O)c1", "inhibition": "80.8% (active)"}, {"smiles": "O=C(NCC(=O)N1CCN(c2ccccc2F)CC1)c1cccs1", "inhibition": "26.2% (inactive)"}, {"smiles": "CN1CCN(Cc2ccc(OC(F)(F)F)cc2)CC1", "inhibition": "-16.1% (inactive)"}, {"smiles": "Cc1ccc(S(=O)(=O)CC(=O)NC(C)c2ccccc2)cc1", "note": "(stereo not drawn)", "inhibition": "-1.44% (inactive)"}, {"smiles": "Nc1nnc(SCn2nnc3ccccc3c2=O)s1", "inhibition": "46.5% (active)"}, {"smiles": "CC(=O)N1c2ccc(S(=O)(=O)N(C)CC(=O)N(C)Cc3ccccc3)cc2CC1C", "note": "(stereo not drawn)", "inhibition": "-1.97% (inactive)"}, {"smiles": "O=C(OCCN1C(=O)c2ccccc2C1=O)Oc1ccccc1", "inhibition": "-2.38% (inactive)"}, {"smiles": "CC(=O)c1sc(N/N=C/c2ccc(C(C)C)cc2)nc1C", "inhibition": "69.3% (active)"}, {"smiles": "CN(Cc1ccc(F)cc1Cl)S(=O)(=O)c1cccs1", "inhibition": "39.1% (inactive)"}, {"smiles": "O=C(c1c(F)cccc1F)N1CCN(c2ncc(Br)cn2)CC1", "inhibition": "-6.62% (inactive)"}, {"smiles": "CCCn1nc(NC(=O)C(C)C)c2cc3cc(OC)ccc3nc21", "inhibition": "40.5% (inactive)"}]}]}
